A short description of assay [1]: Viability qHTS for spleen associated tyrosine kinase inhibitor (SYKi) naive MV4-11 cells (AID 1963823). Also: nearly all actives have a fitted effect of over 40% in size. Also: potency is read from the fitted curve at half-maximal effect. The method in brief: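 Seeding of 500 SYKi-naive MV4-11 cells per well onto pre-dispensed compounds preceded a 72 hr incubation at 37 C. Luminescent CellTiter-Glo signal, read after 10 min at room temperature, reflected viable cells.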
A short description of assay [2]: Viability qHTS for spleen associated tyrosine kinase inhibitor (SYKi) drug resistant MV4-11 cells (AID 1963824). Also: nearly all actives have a fitted effect of over 35% in size. Also: potency is read from the fitted curve at half-maximal effect. The method in brief:
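SYK-inhibitor-resistant MV4-11 AML cells were seeded at 500 per well onto compound and cultured 72 hours (37 °C, 5% CO2). CellTiter-Glo was then added, and after 10 min at room temperature, luminescence gave viability.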

Assay [3] is described as follows: Quantitative highthroughput screen to assess conditional lethalithy of SEM cells grown in RPMI1640 with dialyzed fetal bovine serum (RPMI+ds) (AID 1963884). Also: nearly all actives have a fitted effect of over 35% in size. Also: potency is read from the fitted curve at half-maximal effect.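 As to Viability: series mostly up to about 46 µM; 100% = DMSO control wells and 0% = empty wells without cells.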 The method in brief: (§1)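 Each medium arm—HPLM with 10% dialyzed FBS, or RPMI1640 with 5 mM glucose and 10% untreated or dialyzed FBS—was screened against an 11-point, 3-fold compound titration for 48 h at 37 °C, with CellTiter-Glo luminescence as endpoint.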

A short description of assay [4]: Cellular viability qHTS for adrenocortical cancer (ACC) cell line NCI-H295R (AID 1963990). Also: nearly all actives have a fitted effect of over 60% in size. Also: potency is read from the fitted curve at half-maximal effect. The method in brief:
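Readout: CellTiter-Glo luminescence, 20 min RT. Exposure: 48 h, 37C/5% CO2. Cells: NCI-H295R, ITS-DMEM serum-free. Range: up to 46 uM. Analysis: 4PL fit, IC50 plus efficacy.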

Assay [5] can be described thus: Cellular viability qHTS for adrenocortical cancer (ACC) cell line SW-13 (AID 1963989). Also: nearly all actives have a fitted effect of over 65% in size. Also: potency is read from the fitted curve at half-maximal effect.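 As to activity (max response): cells grown in serum-free medium with ITS supplement; % is scaled to controls: 0 for no effect and ±100 for the full control effect.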 To be noted: SW-13 ACC cells viability, CellTiter-Glo, 48 h; activity (max response): stronger effect = lower value. The method in brief:
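Compound titrations (up to 46 uM final, in DMSO) were applied to SW-13 cells for 48 h at 37C/5% CO2. Reading used CellTiter-Glo after 20 min at room temperature; fitted curves yielded IC50 and efficacy.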

Assay [6] is described as follows: Quantitative highthroughput screen to assess conditional lethalithy of NOMO1 cells grown in RPMI1640 with dialyzed fetal bovine serum (RPMI+ds) (AID 1963877).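 Also: series mostly up to about 46 µM; 100% = DMSO control wells and 0% = empty wells; nearly all actives have a fitted effect of over 30% in size.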 In a few lines: as §1
Assay [7] in a line: Quantitative highthroughput screen to assess conditional lethalithy of NOMO1 cells grown in Human Plasma-Like Medium with dialyzed fetal bovine serum (HPLM+ds) (AID 1963878). Also: nearly all actives have a fitted effect of over 35% in size. Also: potency is read from the fitted curve at half-maximal effect.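 As to Viability: 100% = DMSO wells and 0% = empty wells on each plate.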 The method in brief: as §1
A short description of assay [8]: Quantitative highthroughput screen to assess conditional lethalithy of P12 Ichikawa cells grown in RPMI1640 with untreated serum (RPMI+s) (AID 1963881). Also: nearly all actives have a fitted effect of over 35% in size. Also: potency is read from the fitted curve at half-maximal effect.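 As to Viability: series mostly up to about 46 µM; 100% = DMSO wells and 0% = empty wells without cells.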 To be noted: Potency: viability. In a few lines:
as §1

The nature of assay [9]: Quantitative highthroughput screen to assess conditional lethalithy of SEM cells grown in RPMI1640 with unreated serum (RPMI+s) (AID 1963883). In a few lines: as §1
The nature of assay [10]: Quantitative highthroughput screen to assess conditional lethalithy of P12 Ichikawa cells grown in Human Plasma-Like Medium with dialyzed fetal bovine serum (HPLM+ds) (AID 1963879). Also: nearly all actives have a fitted effect of over 35% in size. Also: potency is read from the fitted curve at half-maximal effect. As to Viability: series mostly up to about 46 µM. The note with it: Potency: viability. In a few lines: as §1
Assay [11] can be described thus: Quantitative highthroughput screen to assess conditional lethalithy of SEM cells grown in Human Plasma-Like Medium with dialyzed fetal bovine serum (HPLM+ds) (AID 1963882). The method in brief: as §1

Where “and” joins values, the source holds several entries; their conditions need not be identical. Equal values may be shown once. Results filed as inconclusive are left out. The source holds several records for some structures; these can differ, active in one and inactive in another. Calls of active or inactive are those of the source. Calls follow the shape of the dose curve; as a rule, active = well fitted curve in the direction sought with a large enough effect; inconclusive = small, poorly fitted or top-dose-only effect, or another doubt; inactive = no such curve, though single readings can be large; an effect the other way counts as inactive or inconclusive.

Take `CCN1CCN(C(=O)Cc2ccc(Nc3ncc(F)c(Nc4ccc(C(=O)Nc5ccccc5Cl)cc4)n3)cc2)CC1`: the Potency was 468 nM (active) in assay [1], 525 nM (active) in [2], 4.69 µM (active) in assay [3] and 3.55 µM (active) in assay [4].
With `COC12C(COC(N)=O)C3=C(C(=O)C(C)=C(N)C3=O)N1CC1C2N1C` (configuration not stated), the Potency in assay [1] was 590 nM (active); in assay [2], 833 nM (active); in [5], 25.1 µM (active).
For `c1ccc2c(c1)Nc1ccccc1S2`, the Potency result in assay [1] and in assay [2] was “inactive” throughout. Further, the activity (max response) in assay [5] was -23.4% (inactive).
`CC(C)c1cccc(C(C)C)c1O`: the Potency result in assay [1], in assay [2], in [6], in [7], in assay [8] and in assay [9] was “inactive” in each case. Also, in assay [5], the activity (max response) is 18.8% (inactive) and -6.92% (inactive). The Potency result in [4] is “inactive and 23.1 µM (active)”.
As to `COC[C@H]1OC(=O)c2coc3c2[C@@]1(C)C1=C(C3=O)[C@@H]2CC[C@H](O)[C@@]2(C)C[C@H]1OC(C)=O`, the Potency in [1] and in assay [2] was 1660 nM (active) each time. Further, the activity (max response) in assay [5] is -16.1% (inactive).
`CCCCCCCCCC(=O)O[C@H]1CC[C@H]2[C@@H]3CCC4=CC(=O)CC[C@@H]4[C@H]3CC[C@]12C`: the Potency entry in [1] and in assay [2] was “inactive” each time. The activity (max response) in [5] is 6.32% (inactive).
On to `CCCN1CCO[C@@H]2c3cc(O)ccc3OC[C@H]21`, for which the Potency result in assay [1] and in assay [2] was “inactive” throughout. In addition, the activity (max response) in [5] was 7.73% (inactive).
Consider `CCNC(=O)CC1N=C(c2ccc(Cl)cc2)c2cc(OC)ccc2-n2c(C)nnc21` (configuration not stated), for which the Potency in [1] is 14.8 µM (active) and inactive and 517 nM (active); in assay [2], 8.33 µM (active) and inactive and 517 nM (active); in assay [3], 23.5 µM (active). Also, the Potency result in assay [6] and in assay [4] was “inactive” in each case. Besides, the activity (max response) in assay [5] is -19.5% (inactive).
On to `COc1ccc(N(C(=O)Oc2c(C)cccc2C)c2ccnc(Nc3ccc(N4CCN(C)CC4)cc3)n2)c(OC)c1`, for which the Potency in assay [1] was 1480 nM (active); in [2], 1.16 µM (active) and 2.35 µM (active); in assay [5], 8.91 µM (active); in assay [4], 12.6 µM (active). The Potency entry in assay [6] and in assay [10] was “inactive” in each case.
Consider `C=C(C)[C@H]1Cc2c(ccc3c2O[C@@H]2COc4cc(OC)c(OC)cc4[C@@H]2C3=O)O1`, for which the Potency in assay [1] was 37.6 nM (active); in assay [2], 37.6 nM (active); in assay [10], 3.72 µM (active); in assay [8], 2.09 µM (active); in assay [11], 5.26 µM (active); in assay [3] it was 3.72 µM (active). Moreover, the Potency in assay [5] is 0.0116 µM (active); in assay [4], 0.103 µM (active).
In the case of `Cc1nnc2n1-c1sc(CCC(=O)N3CCOCC3)cc1C(c1ccccc1Cl)=NC2`, the Potency result in [1] and in assay [2] was “inactive” each time. Further, in [5], the activity (max response) is 5.36% (inactive).
Take `C[C@H](N)C(=O)c1ccccc1`: the Potency result in assay [1] and in assay [2] was “inactive” each time. In addition, in [5], the activity (max response) was -8.86% (inactive).
`O=P1(N(CCCl)CCCl)NCCCO1` (configuration not stated): the Potency result in [1], in assay [2], in [7] and in assay [4] was “inactive” in each case. Moreover, the Potency in assay [10] was 10.5 µM (active); in assay [8], 14.8 µM (active); in [11] it was 9.35 µM (active); in assay [3] it was 9.35 µM (active). Besides, the activity (max response) in [5] is 0.4% (inactive) and 11% (inactive).
For the compound `Fc1ccc(C(OCCN2CCN(CCCc3ccccc3)CC2)c2ccc(F)cc2)cc1`, the Potency in [1] was 5.96 µM (active) and 6.61 µM (active); in [2] it was 6.68 µM (active) and 6.61 µM (active); in assay [7], 20.9 µM (active); in assay [5] it was 5.8 µM (active) and 14.1 µM (active); in assay [4], 4.61 µM (active) and 11.2 µM (active).
In the case of `N[C@@H](Cc1ccc(Oc2cc(I)c(O)c(I)c2)c(I)c1)C(=O)O`, the Potency result in assay [1] and in assay [2] was “inactive” throughout. Moreover, the activity (max response) in assay [5] is 2.16% (inactive).
Turning to `CC(C)(O)/C=C\C(=O)[C@](C)(O)[C@H]1[C@H](O)C[C@]2(C)[C@@H]3CC=C4[C@@H](C=C(O)C(=O)C4(C)C)[C@]3(C)C(=O)C[C@@]12C`, the figures for the Potency in [1], in assay [2] and in assay [5] were 59 nM (active), 46.8 nM (active) and 0.562 µM (active), respectively.
Take `Cc1ncsc1CCCl`: the Potency entry in [1] and in assay [2] was “inactive” each time. Further, the activity (max response) in [5] is 10.3% (inactive).
For `CC(C)C[C@H](CN)CC(=O)O`, the Potency entry in assay [1], in [2], in assay [6] and in assay [7] was “inactive” in each case. Further, the activity (max response) in [5] is 8.17% (inactive).
As for `C[C@@H]1CN(Cc2ccc(F)cc2)CCN1C(=O)COc1ccc(Cl)cc1NC(N)=O`, the Potency in [1] was 934 nM (active); in [2], 820 nM (active); in assay [5], 5.01 µM (active).
Regarding `CC(C)(C)c1cc(C=C(C#N)C#N)cc(Br)c1O`, the Potency in [1] and in assay [2] was 16600 nM (active) in each case. Also, the Potency entry in [10], in [8], in [9], in [3] and in assay [4] was “inactive” throughout. In [5], the activity (max response) was 9.19% (inactive).
For the compound `N=c1c2c(-c3ccccc3)c(-c3ccccc3)n(Cc3ccccc3)c2ncn1C1CCC(O)CC1` (configuration not stated), the Potency in assay [1] was 525 nM (active); in [2], 372 nM (active); in assay [7], 16.6 µM (active); in assay [5] it was 17.8 µM (active); in [4], 8.91 µM (active).

(Values after PubChem BioAssay (NCATS).)
